Measurements taken from PubChem BioAssay AID504842 (National Center for Advancing Translational Sciences (NCATS), 2011).
The campaign covered roughly 330,000 compounds. About 100 (0.03%) were called active. Inconclusive results (about 1%) are left out. The sample holds actives, similar compounds and a random draw of the others, so the mix is not that of the screen. The call rests on the fitted dose curve; in most records, active means well fitted inhibition curve with a large enough effect; inconclusive means small, poorly fitted or top-dose-only effect; inactive means flat fitted curve, though single readings scatter.

system: Chaperonin Mm-Cpn (Methanococcus maripaludis); assay: Inhibitors of TCP-1 ring complex (TRiC) of Methanococcus maripaludis (MmCpn): qHTS; details: purified Mm-Cpn ATPase, ADP Transcreener TR-FRET; series mostly up to 76.9 µM; activity, negative = inhibition: at the top concentration; further: nearly all actives have a fitted effect of over 80% in size;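 on Potency: enzyme at 25 nM with ATP substrate at 10 µM during the reaction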
Description: The eukaryotic chaperonin TRiC (for TCP-1 ring complex) is an essential and conserved chaperone required for the folding and activation of 10-15% of the proteins encoded by the human genome. […] The TRiC complex consist of two stacked 7-9 membered rings, each containing a central cavity. Substrates are folded within the cavity in an ATP-dependent manner. TRiC is a complex of eight different, essential proteins. As each of the genes encoding the eight subunits is essential for cell viability and no protocol has been developed to over-express this enzyme to high levels. That is why several groups studying the TRiC chaperonin have turned to the archaeal homolog of TRiC, Methanococcus maripaludis (Mm-CPN), and have used this enzyme as a model system for the study of the type II chaperonin family. Small molecule inhibitors of the Mm-CPN enzyme would be extremely useful to study the mechanism of chaperonin activity. Importantly, TRiC and Mm-CPN both require ATP hydrolysis for function. Furthermore, the ATP binding sites are highly conserved among these type II chaperonins. This provides us with an easy, well tested and straightforward assay to identify inhibitors of chaperonin activity. The Mm-CPN assay was developed in 1536-well plate format using the HTRF Transcreener ADP assay kit (Cisbio, Bedford, MA). This assay applied the time resolved fluorescence resonance energy transfer (TR-FRET) principle. ATP in the presence of Mm-CPN is converted to ADP + Pi. An antibody labeled with Eu3+-Cryptate specific and bound to ADP labeled with […] (d2) competes with the unlabeled ADP generated by Mm-CPN. The resulting TR-FRET signal is inversely proportional to the concentration of ADP in the sample. In this assay a reduction in TR-FRET signal is observed with ATP turnover. NIH Chemical Genomics Center [NCGC] NIH Molecular Libraries Probe Centers Network [MLPCN] MLPCN Grant: DA030554-01A1 Assay Submitter (PI): Judith Frydman, Stanford University
Purified Mm-CPN was supplied by the laboratory of Dr. Judith Frydman. Protein samples were stored at -80C as single use aliquots. Protein was thawed in ambient temperature water bath and placed on ice once thawed. Buffer was prepared fresh day of screen. The buffer composition below was used to prepare the working solution of the Mm-CPN protein and ATP substrate. The buffer is comprised of 30 mM TRIS pH 7.4, 100mM KCl, 5mM MgCl2, and 1mM DTT. A final concentration of 25nM Mm-CPN and 10uM ATP per well were used in the screen. Instructions according to the manufacturer were followed for the ADP Transcreener kit. Used 1536 well Greiner white, medium binding (MB), solid bottom plates. Plates were read on the PerkinElmer EnVision plate reader using Excitation = 320 nm and Emission = […], 665 nm. Protocol- 1.Dispense 1.5ul per well of working [Mm-CPN] = 50nM (or 75 ng / well) 2.Spin plate at 1000 rpm for 30 seconds 3.23nl of compound transferred per well 4.Incubate at 37degC for 10 minutes 5.Dispense 1.5ul per well of working [ATP] = 20uM 6.Incubate at 37degC for 30 minutes 7.Dispense 3ul per well of Anti-ADP Cryptate / ADP-d2 mix (prepared as instructed by Cisbio) 8.Incubate at ambient for 30 minutes 9.Read using EnVision
On the % scale 0 is the no-effect control and ±100 the full control effect; potency means the concentration at half of the fitted maximal effect.

activity, negative = inhibition, inactive:
c1csc(-c2nnc(COc3ccc4c(c3)OCO4)o2)c1 0.221%, CCOc1ccc(NC(=O)CCCCCN2C(=O)[C@@H]3Cc4ccccc4CN3C2=O)cc1 1.25%, O=C(CCc1ccccc1)Nc1ccnn1C1CCN(Cc2ccc(OCCO)cc2)CC1 1.27%, COC(=O)c1sc2[nH]c(=S)n(N)c(=O)c2c1C -11.1%, O.O.O.O=S(=O)([O-])OC[C@H]1O[C@@H](O[C@]2(COS(=O)(=O)[O-])O[C@H](OS(=O)(=O)[O-])[C@@H](OS(=O)(=O)[O-])[C@@H]2OS(=O)(=O)[O-])[C@H](OS(=O)(=O)[O-])[C@@H](OS(=O)(=O)[O-])[C@@H]1OS(=O)(=O)[O-].[Al] 0.62%, CCOC(=O)C1=C(CSc2nnnn2C)N(C)C(=O)NC1c1ccccc1 (centres undefined) -0.436%, NC(=O)c1cc(-c2cccnc2)nc2ccc(Br)cc12 -1.29%, CN(C)CCCNc1c2c(c(C#N)c3nc4ccccc4n13)CCC2 -0.924%, O=S(=O)(NC1CCN(S(=O)(=O)c2ccc3c(c2)OCCO3)CC1)c1c(F)cccc1F 0.533%, CCc1nn(CCCC(=O)Nc2ccc(C)cc2C)c(=O)c2cc3occc3n12 1.57%, Cc1ccc(-n2nc(C)c(C(=O)O)c2-n2cccc2)cc1 2.77%, CC(C)CNC(=O)C(=O)Nc1ccc(N(C)C)cc1 -10.1%, O=C(Nc1cccnc1)c1noc2c1CCCCC2 -0.428%, CC1CCN(c2ccc(C(=O)NCc3ccc4c(c3)OCO4)cc2[N+](=O)[O-])CC1 0.158%, CC(=O)NC(c1cccs1)c1cc(Br)c2cccnc2c1O (centres undefined) -1.32%, COc1ccc(CNC(=O)CN2C(=O)NC3(CCCc4sccc43)C2=O)cc1 (centres undefined) -1.41%, Cc1cc(Cl)ccc1NNC(=O)c1snnc1C 5.25%, CCn1c(=O)c(=O)n(CC)c2cc(N3CCCCC3)c(NC(=O)c3ccc(Cl)cc3)cc21 -1.8%, Cn1c(=O)c([N+](=O)[O-])c(Oc2ccccc2)c2ccccc21 -2.22%, CC1(C)O[C@@H]2CC3C4C[C@H](F)C5=CC(=O)C=CC5(C)C4C(O)CC3(C)[C@]2(C(=O)CO)O1 (some centres undefined) 1.04%, CN(C(=O)CSc1nnc(C2CC2)n1C)C1CCCc2ccccc21 (centres undefined) 1.32%, O=C(NCc1ccccc1CN1CCCC1)C1CCN(S(=O)(=O)c2ccc(Cl)cc2)CC1 -0.604%, CSCCC(NC(=O)c1ccccc1)C(=O)N1CCN(Cc2ccc(Cl)cc2)CC1 (centres undefined) 0.977%, O=c1[nH]c(CSc2ccccc2)nc2c1oc1ccccc12 1.87%, COc1ccc2sc(-c3ccccc3OC)c(-c3ccc(OCCN4CCCC4)cc3)c2c1 -12.8%, Cc1cccc(N2CCN(S(=O)(=O)c3ccc4[nH]c(=O)c(=O)[nH]c4c3)CC2C)c1 (centres undefined) -2.27%, CC(C)(C)NC(=O)CN(C(=O)c1ccc(Cl)nc1)c1cccc2ccccc12 -0.978%, COC(=O)C1CCN(C(=O)NC2CC(=O)N(c3ccc4c(c3)OCCO4)C2)CC1 (centres undefined) 3.08%, CN(C)CCN=c1cc(-c2ccccc2)oc2ccc(Cl)cc12 -2.28%, CC(C)N(C)C(=O)CCc1nnc(CCc2c[nH]c3ccccc23)o1 -2.91%, Cn1c2cc(B(O)O)sc2c2cnn(Cc3ccccc3F)c(=O)c21 -0.659%, Nc1ccccc1C(=O)NC1CCCCNC1=O (centres undefined) 1.08%, CC(=O)Nc1cccc(C(=O)OCN2C(=O)c3ccccc3C2=O)c1 1.86%, COc1ccc([C@H]2CC(=O)C=C(/C=C/c3ccc(Cl)cc3)C2)cc1 -0.334%, Cc1ccc(NS(=O)(=O)c2ccc3c(c2)CC(=O)N3)cc1Cl -0.241%, CC(C)(C)c1cc2cccnc2n1Cc1cccc(F)c1 1.5%, Cc1cc2c(c(=O)n1Cc1ccccc1)C1O[C@](CCCCN3C(=O)c4ccccc4C3=O)(Cc3ccccc31)O2 -15.5% [at 15.4 µM], O=C(CSc1nnc(CN2CCCC2)n1-c1ccc(F)cc1)c1ccc2c(c1)OCO2 -11%, COc1ccc(OC)c(S(=O)(=O)N(C)CC(=O)N2CCN(c3ccccc3)CC2)c1 -4.94%, CSc1nc(-c2ccco2)nn1C(=O)c1ccccc1Cl 2.44%, CC(c1ccccc1)n1c(NCCCn2ccnc2)nc2c1c(=O)[nH]c(=O)n2C (centres undefined) 0.8%, Cc1nc(COc2cccc(Cl)c2)sc1C(=O)/C=C/N(C)C -24.3%, CCOc1ccccc1NC(=S)NC(=O)CCc1ccccc1 0.822%, O=S1(=O)CCC(NC(=S)SCc2ccccc2Br)C1 (centres undefined) 0.837%, CC(=O)NS(=O)(=O)c1ccc(NC(=O)/C=C/c2ccccc2Cl)cc1 -0.316%, O=C(CSc1nnc(-c2ccncc2)o1)Nc1cccc(Cl)c1 2.25%, CCOC(=O)c1ccccc1NC(=O)COC(=O)C(Cc1c[nH]c2ccccc12)NC(C)=O (centres undefined) -1.13%, Cc1ccc(C)c(N(CC(=O)NCc2ccco2)C(=O)CCC(=O)Nc2ccccn2)c1 -0.588%, CSCC[C@H](NC(=O)CCCn1nnc2ccccc2c1=O)C(=O)O -0.098%, CCN1C(=S)N[C@@H](c2cccc(C(F)(F)F)c2)C(C(=O)OC)=C1C 3.56%, NC(=O)N1CCCC1C(=O)Nc1ccc(Cl)c(Cl)c1 (centres undefined) -1%, CCCCOP(=O)(c1ccc(N(C)C)cc1)C(O)c1cc(OC)ccc1OC (centres undefined) 2.81%, CC(=O)Nc1ccc(Nc2ncnc3c2nnn3Cc2ccccc2Cl)cc1 1.07%, CC(C)(CNC(=O)Cc1ccc(Cl)cc1Cl)N1CCOCC1 0.0015%, CC(C)N(C(=O)Cn1cc(SCC(=O)N2CCCC2)c2ccccc21)C(C)C 0.718%, COc1ccccc1NC(=O)c1cc(N2C(=O)C3C4CCC(C4)C3C2=O)ccc1Cl (centres undefined) 1.31%, O=C(CNCc1ccc(Cl)cc1)Nc1cccc(C(=O)O)c1 -0.15%, O=S1(=O)C=C(SCCN2CCCC2)c2ccccc21 0.155%, Cc1cccc(N(C(=O)Cc2cccs2)C(C(=O)NC2CCCC2)c2ccsc2)c1 (centres undefined) -0.0327%, Nc1ccn(C2CC(O)C(CO)O2)c(=O)n1 (centres undefined) 1.62%, Cc1ccc(S(=O)(=O)N2CCCCC2)cc1NC(=O)CCNC(=O)c1ccccc1 0.79%, COc1cccc(N2CC(C(=O)NCc3n[nH]c(=O)c4ccccc34)CC2=O)c1 (centres undefined) 2.26%, COc1ccc(O)c(/C=N/N=C/c2cccc([N+](=O)[O-])c2)c1 1.75%, CCCN1CCn2c3c(c4cc(Br)ccc42)CCCC31 (centres undefined) 2.19%, O=S(=O)(c1cc(Cl)ccc1Cl)N1CCN(Cc2ccco2)CC1 0.0715%, CCCNCc1cc(OCC)c(OCC(=O)Nc2ccccc2)cc1Br -4.4%, O=C1CC(=O)Nc2cc(S(=O)(=O)N3CCN(c4cccc(C(F)(F)F)c4)CC3)ccc2N1 3.32%, CC1CCCCC1NC(=O)CSc1nnc(-c2ccncc2)n1CCCN(C)C (centres undefined) -2.75%, COc1ccc(F)cc1C(=O)COC(=O)c1n[nH]c(=O)c2ccccc12 -0.0952%, CCOc1ccccc1N1CCN(C(=O)c2ccc3[nH]c(C)c(C)c3c2)CC1 0.339%, C=CCC(NCCCO)c1cccc(OC)c1OC (centres undefined) -2.38%, Cc1cc(S(=O)(=O)NCC(C)C)ccc1OCC(=O)NC1CC1 -0.397%, CC(C)CN(C(=O)c1ccc2c(c1)OCO2)C1CCS(=O)(=O)C1 (centres undefined) 0.881%, Cc1cc(=O)oc2cc(OCC(=O)Nc3nnc(C4CC4)s3)ccc12 -0.34%, Cc1ccc(C(=O)OCC(=O)Nc2ccc(Cl)cn2)cc1S(=O)(=O)N1CCOCC1 1.87%, C=C(C)c1cccc(C(C)(C)NC(=O)NC2CCCC2)c1 3.61%, COc1ccc(-n2c(C)nn(CC3CC3)c2=O)cc1 -3.12%, CCc1ccc(Nc2nnc(SCC(=O)c3ccc4c(c3)NC(=O)CO4)s2)cc1 -6.83%, C=CS(=O)c1sc(Cl)c(N2CCOCC2)c1[N+](=O)[O-] (centres undefined) -1.91%, CC(=O)c1ccc(NC(=O)CCNS(=O)(=O)c2cc(Br)cnc2N)cc1 -0.226%, CCOC(=O)Cc1csc(SCc2cc(=O)oc3cc(O)ccc23)n1 0.962%, Cc1ccc(S(=O)(=O)N2CCCC2C(=O)OCc2nc3sc(C)c(C)c3c(=O)[nH]2)cc1 (centres undefined) 1.1%, Cc1ccc(C)c(NC(=O)C(c2ccccc2)N2CCN(CC(=O)NC3CC3)CC2)c1 (centres undefined) -0.786%, O=C(CCNC(=O)c1ccc([N+](=O)[O-])cc1)NC1CCCCC1 -2.91%, Cn1c(N)c(C(=O)COC(=O)c2cccc(S(=O)(=O)N3CCOCC3)c2)c(=O)n(C)c1=O -2.55%, Cc1cccc(C)c1NC(=O)C(Cl)C(=O)c1ccccc1 (centres undefined) 0.831%, C=CCN1C(=O)c2ccc(C(=O)N3CCC(C(=O)OCC)CC3)cc2C1=O -0.43%, O=C(Nc1cccc(C(=O)NC2CC2)c1)c1ccc(F)c(S(=O)(=O)N2CCOCC2)c1 1.05%, COc1ccccc1Oc1ccc(N2CC(C(=O)OCC(=O)c3ccc(F)cc3)CC2=O)cc1 (centres undefined) -1.04%, Cn1c(=O)c2c(n(Cc3ccccc3)c1=O)NC(=O)C2CC(=O)N1CCc2ccccc2C1 (centres undefined) -0.155%, CCCOC1CCCN(C(=O)c2cc(COc3cncc(Cl)c3)on2)C1 (centres undefined) 0.635%, CCOC(=O)c1c(CNCc2ccccc2F)c2sc(C)cc2n1C 0.937%, O=C(CCC(=O)Nc1ccccc1)N/N=C/c1ccccc1F 0.276%, O=S(=O)(c1ccc(-c2ccccc2)cc1)N1CCCC1 -3.69%, CSc1nc2ccccc2cc1/C=C(\C#N)c1ccc(Cl)cc1Cl 2.17%

Potency, active:
Cc1ccc(-c2nc(-c3cccnc3)sc2CC(=O)Nc2ccc(C)c(Cl)c2)cc1 28.2 µM, COc1ccccc1-c1sc2ccccc2c1-c1ccc(C(C)=O)cc1 31.6 µM, CN(C)c1ccc(N/C=C/C(=O)C(F)(F)F)cc1 25.1 µM

Potency, inactive:
CC(C)CNC(=O)/C=C/C(=O)O
